# Source: PubChem BioAssay
# L major viab = Leishmania major promastigote growth inhibition, primary screen; hit rate 9% among 200,000; Leishmania major promastigotes, resazurin fluorescence viability; inhibition, % at 10 µM; AID 1063, 2008; in the data active = inhibition above about 50%;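 also: promastigotes grown with compound for 44 hours at 28 °C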
# ROMK primary = ROMK potassium channel modulators, primary screen, cell-based, thallium flux, MLSMR library | ATP-sensitive inward rectifier potassium channel 1 (Homo sapiens), P48048 | AID 1918, 2009 | hit rate 2% among 130,000 | B-score at 10 µM | Tet-inducible ROMK, thallium flux fluorescence; actives lie on both sides;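 active = signal ratio slope over the read window, or its plate-corrected B-score, at least 3 SD from the plate mean, either direction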;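 also: B-score of the F/F0 ratio slope over 7 to 12 s after thallium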
# INS promoter inh = inhibitors of insulin promoter-driven GFP, primary screen, imaging, TRM-6 cells (human fetal islet line), eGFP reporter, cell count; AID 1273, 2008; hit rate 0.9% among 130,000; inhibition, % at 2 µM; reporter expression induced with tamoxifen;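 active = inhibition above the mean plus 3 SD, with well images judged a real hit on visual review, cut at about 60% in these data, passing the limit was not always enough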
# HCT116 PTEN-null = growth suppression of PTEN-null HCT116, primary screen, cell-based, CellTiter-Glo. AID 827, 2007. HCT116 PTEN-null viability, 60 h; stronger effect = lower value. viability, % at 10 µM. hit rate 1.2% among 140,000;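 active = viability at or below a set limit, 4 SD under the median of all tested compounds, cut at about 3.7% in these data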;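 also: PTEN knockout HCT116 line with beta catenin targeted HCT116 as companion control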
# bCat KO growth = primary screen for growth suppressors in beta-catenin knockout HCT116 cells (colon tumor, human); HCT116 beta-catenin knockout viability, CellTiter-Glo, 60 h; stronger effect = lower value; viability, % at 10 µM; hit rate 1.5% among 140,000; AID 818, 2007;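 active = viability at or under a set limit, the compound median less 4 SD, cut at about 6% in these data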;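 also: 0% = Hyamine 1622 control at 20 µM and 100% = untreated cell control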
# p97 inhibitor = inhibitors of human p97 ATPase, primary screen, biochemical. recombinant p97 ATPase, Kinase-Glo ATP luminescence, 3 h. hit rate 0.42% among 220,000. inhibition, % at 8 µM. Transitional endoplasmic reticulum ATPase (Homo sapiens), P55072; in the data active = inhibition above about 15%;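 also: 0% = DMSO vehicle and 100% = wells lacking enzyme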
# Target sequence (P55072 whole entry, looked up): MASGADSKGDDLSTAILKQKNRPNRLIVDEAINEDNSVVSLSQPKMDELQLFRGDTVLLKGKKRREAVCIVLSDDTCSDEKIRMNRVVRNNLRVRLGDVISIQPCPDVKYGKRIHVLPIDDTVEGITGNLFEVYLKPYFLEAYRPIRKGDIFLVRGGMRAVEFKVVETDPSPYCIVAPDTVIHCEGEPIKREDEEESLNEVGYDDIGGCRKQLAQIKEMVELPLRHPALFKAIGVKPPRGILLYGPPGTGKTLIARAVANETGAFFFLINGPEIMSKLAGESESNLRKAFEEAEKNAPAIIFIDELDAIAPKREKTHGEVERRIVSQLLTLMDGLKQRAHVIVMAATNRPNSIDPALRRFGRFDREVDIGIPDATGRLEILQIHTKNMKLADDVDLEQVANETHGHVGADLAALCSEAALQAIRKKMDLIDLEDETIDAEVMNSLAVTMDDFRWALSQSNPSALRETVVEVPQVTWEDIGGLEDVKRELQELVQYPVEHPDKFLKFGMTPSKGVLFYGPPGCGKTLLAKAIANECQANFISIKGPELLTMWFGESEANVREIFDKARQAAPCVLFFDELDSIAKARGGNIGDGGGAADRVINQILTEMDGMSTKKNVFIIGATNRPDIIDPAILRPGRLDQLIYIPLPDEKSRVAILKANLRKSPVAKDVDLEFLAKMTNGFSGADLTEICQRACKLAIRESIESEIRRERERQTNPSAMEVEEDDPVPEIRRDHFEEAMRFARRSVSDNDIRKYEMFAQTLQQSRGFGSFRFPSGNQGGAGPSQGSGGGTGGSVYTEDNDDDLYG
# * marks the source's active call; other numbers are inactive results; . = no result shown. Shown are actives, neighbours in structure and some others; about 10% of the full set was active somewhere.
SMILES,L major viab,ROMK primary,INS promoter inh,HCT116 PTEN-null,bCat KO growth,p97 inhibitor
CSc1ccc(C(=S)N2CCN(Cc3ccccc3)CC2)cc1,94*,.,71,104,96,-1
COc1ccc(CCNC(=S)Nc2cccc3ccccc23)cc1,85*,.,-21,77,71,-4
CN1CCC(OC(=O)c2ccco2)CC1,-4,0.38,.,.,.,-3
COc1ccccc1N1CCN(CCCNC(=O)Nc2ccccc2)CC1,7,-0.7,20,80,84,5
O=c1[nH]c(N2CCCCC2)nc2ncn(Cc3ccccc3)c12,.,.,.,.,.,5
CC1CCN(CCCCOc2ccccc2-c2ccccc2)CC1,99*,.,-28,37,39,-2
CC(C)N1C(=O)C(Cc2nc3ccccc3c(=O)n2-c2ccccc2)c2ccccc21 (centres undefined),21,.,.,66,62,-6
C=CCN(c1ccc(F)cc1)S(=O)(=O)c1cc(C(=O)OCC(=O)N(C)C2CCS(=O)(=O)C2)ccc1Cl (centres undefined),.,.,.,.,.,-1
N#CC1(NC(=O)CN2CCN(S(=O)(=O)c3ccccc3F)CC2)CCCC1,.,.,.,.,.,2
NNc1nc2ccc(Cl)cc2s1,6,.,.,83,87,-4
COc1ccc(-c2csc(NC(=O)c3cccc(S(=O)(=O)N4CCN(C)CC4)c3)n2)cc1,63*,.,-37,62,40,-2
CCSc1cc(C)nc2c(-c3ccc(Cl)cc3)c(C)nn12,-4,-0.29,38,93,107,-2
Cc1[nH]c2ccccc2c1C(=O)C(=O)NCCc1ccc(S(N)(=O)=O)cc1,32,0.54,-24,101,96,5
CCCN(CCC)C(=O)Nc1cc(Cl)ccc1OC,.,.,.,.,.,4
O=C(O)c1ccccc1C(=O)NCCc1c(C(=O)O)[nH]c2ccc(F)cc12,.,0.11,.,.,.,0
CN1/C(=C\C(=O)c2ccco2)C(C)(C)c2ccccc21,83*,.,.,14,13,-2
CCCC(c1nnnn1CC(=O)OCC)N(Cc1cc2ccc(C)cc2[nH]c1=O)C1CCCC1 (centres undefined),11,-0.26,25,80,90,-5
Cc1cc(C)n(-c2nc(NCc3cccnc3)c3c4c(sc3n2)COC(C)(C)C4)n1,13,0.079,.,8,4.5*,5
O=C(O)CC1(CC(=O)NCc2cc(F)cc3c2OCOC3)CCCCC1,.,.,.,.,.,-9
COc1cccc(CC2(CO)CCCN(Cc3ccc(CN4CCCCC4)s3)C2)c1 (centres undefined),77*,0.064,.,.,.,-1
c1ccc(CN(Cc2cccs2)C(c2cccs2)c2nnnn2C2CCCC2)cc1 (centres undefined),89*,.,-479,47,57,-6
O=C(NCCCCO)c1ccc2c3c(cccc13)CC2,-5,0.78,.,.,.,0
CC1(C)CC(=O)c2cc(C(=O)N3CCCC(C)(C)C3)c(=O)n(-c3ccccc3)c2C1,83*,-0.39,.,103,92,0
O=C(N/N=C/c1ccc(Cl)cc1)c1cc(-c2cccnc2)nc2ccccc12,98*,.,36,.,.,5
O=C(Nc1ccccc1Cl)NC1(C(=O)N2CCCC2)CCCCC1,4,.,62,0.8*,0.7*,1
SMILES,L major viab,ROMK primary,INS promoter inh,HCT116 PTEN-null,bCat KO growth,p97 inhibitor
O=C(N/N=C/c1sc2ccccc2c1O)c1cccc2ccccc12,86*,-0.16,-3,4,4.1*,5
OC(COCC(F)(F)C(F)(F)C(F)(F)C(F)F)Cn1c2ccc(Cl)cc2c2cc(Cl)ccc21 (centres undefined),15,.,.,1.7*,2.2*,0
CC(C)C(=O)N1CCN(c2cc(N3CCN(C)CC3)c(F)cc2[N+](=O)[O-])CC1,96*,0.45,-7,.,.,-4
CN1CCN(C(=O)c2cc(C(C)(C)C)cc(C(C)(C)C)c2)CC1,-1,-0.88,.,.,.,-3
CCCCNC(=S)N/N=C1\C(=O)c2cccc3cccc1c23,3,-0.22,2,89,84,-2
S=C(Nc1ccc(Oc2ccccc2)cc1)NC1CCCC1,45,-1.3,8,90,95,-4
Cc1c(-c2ccc(Br)cc2)nc2ccccn12,27,.,.,77,79,4
O=C(c1ccc(OC2CCN(Cc3ccccn3)CC2)cc1)N1CCCCO1,67*,1.1,.,.,.,-1
Cc1ccc2nc(NC(=O)c3ccc(OCC4CCCO4)cc3)sc2c1 (centres undefined),3,-0.74,0,22,30,4
COc1ccc(-c2[nH]ncc2/C=C(/C#N)C(=O)NC2CCCCC2)cc1,66*,-1.3,15,72,76,4
O=C1OCC2=C1C(c1ccc(F)cc1)CC(=O)N2c1ccc(F)cc1 (centres undefined),-4,1.2,.,.,.,0
CCN(CC)C(=O)c1c2c(nc3ccccc13)-c1ccccc1CC2,62*,.,-41,57,56,-10
CN(CC(=O)Nc1ccc(N2CCOCC2)cc1)CC(=O)Nc1ccccc1C#N,-4,.,.,88,89,1
CCOc1ccc(C2/C(=C(\O)c3cccc(OC)c3)C(=O)C(=O)N2c2ccccn2)cc1OC (centres undefined),.,.,.,.,.,2
CCS(=O)(=O)C1=NN2C(=N)/C(=C\c3ccc(SCc4ccco4)o3)C(=O)N=C2S1,-3,-2.9,11,.,.,10
Cc1ccc(C)c(S(=O)(=O)N2CCN(Cc3ccc(O)c4ncccc34)CC2)c1,100*,-0.42,.,.,.,1
N#CC(C(=O)OC1CCCCC1)c1nc2ccccc2nc1N1CCOCC1 (centres undefined),29,.,-38,87,85,1
Cc1cc(C)c(S(=O)(=O)/N=C2/C=C(Sc3ncn[nH]3)C(=O)c3ccccc32)cc1C,100*,-4.9*,-178,5,3.1*,13
COc1ccc(CCNC(=O)c2cnn3cccnc23)cc1OC,16,-0.56,50,107,100,6
CC1CCCCN1C(=O)C(Cc1ccccc1)N1C(=O)C2CCCCC2C1=O (centres undefined),62*,-0.55,-30,91,102,0
Cc1cc(C)nc(N/N=C/C2=C(N3CCOCC3)C(=C\c3ccc(Cl)cc3)/CC2)n1,30,-0.74,9,44,36,-1
Cn1c(=O)c(C(=O)COC(=O)c2cc(C3CC3)nc3ccccc23)c(N)n(Cc2ccccc2)c1=O,36,1,25,61,66,6
CCOCCCNC(=S)NC1CC2CCC(C1)N2Cc1ccccc1 (centres undefined),88*,-0.05,.,.,.,-4
OCCNCc1ccc(-c2ccccc2)cc1,63*,.,.,85,85,3
C=C(C(=O)c1ccccc1)C(CC(=O)c1ccccc1)c1ccccc1 (centres undefined),82*,.,.,3.1*,4.8*,0
COc1ccc(N2CCN(C(=O)C3(C)CC3(Cl)Cl)CC2)cc1 (centres undefined),-6,.,-17,87,93,0
CCN1C(=O)c2cccc3c(S(=O)(=O)NCc4ccccn4)ccc1c23,65*,-0.43,20,68,74,1
COC(=O)C1=CNC=C(C(=O)OC)C1c1ccc(C(=O)OC)cc1,-4,0.028,26,98,107,-3
C/C(=N\NC(N)=S)c1ccc(-n2ccnc2)cc1,.,.,.,.,.,8
c1ccc(-c2cc3n(c2)CCc2ccccc2-3)cc1,-2,.,-81,22,35,-1
